Counter-ions that a name gives are not always drawn. ± gives the standard deviation of the averaged measurements.
These compounds were tested on Klebsiella pneumoniae NCTC-13439 (assay: percent growth inhibition of drug alone vs DMSO control; higher = more growth inhibition). Details: antibiotic (0.125x MIC): none (0.1% DMSO); 7 µM.
For `CC[C@H]1OC(=O)[C@H](C)[C@@H](O[C@H]2C[C@@](C)(OC)[C@@H](O)[C@H](C)O2)[C@H](C)[C@@H](O[C@@H]2O[C@H](C)C[C@H](N(C)C)[C@H]2O)[C@](C)(O)C[C@@H](C)CN(C)[C@H](C)[C@@H](O)[C@]1(C)O` [Azithromycin], the “percent growth inhibition of drug alone” value was 55.2 ± 6.6%.
`CC(=O)OC[C@H]1O[C@@H]([S-])[C@H](OC(C)=O)[C@@H](OC(C)=O)[C@@H]1OC(C)=O.CCP(CC)CC.[Au+]` [Auranofin] was tested, and the “percent growth inhibition of drug alone” value was 9.98 ± 8.3%.
`CO[C@H]1/C=C/O[C@@]2(C)Oc3c(C)c(O)c4c(O)c(c(/C=N/N5CCN(C6CCCC6)CC5)c(O)c4c3C2=O)NC(=O)/C(C)=C\C=C\[C@H](C)[C@H](O)[C@@H](C)[C@@H](O)[C@@H](C)[C@H](OC(C)=O)[C@@H]1C` [Rifapentine] was tested, and the “percent growth inhibition of drug alone” value was 6.76 ± 7.4%.
For `CO[C@H]1/C=C/O[C@@]2(C)Oc3c(C)c(O)c4c(c3C2=O)C2=NC3(CCN(CC(C)C)CC3)NC2=C(NC(=O)/C(C)=C\C=C\[C@H](C)[C@H](O)[C@@H](C)[C@@H](O)[C@@H](C)[C@H](OC(C)=O)[C@@H]1C)C4=O` [Rifabutin], the “percent growth inhibition of drug alone” value was 5.74 ± 2.1%.
For `NC[C@@H]1O[C@H](O[C@H]2[C@@H](O)[C@H](O[C@@H]3[C@@H](O)[C@H](N)C[C@H](N)[C@H]3O[C@H]3O[C@H](CO)[C@@H](O)[C@H](O)[C@H]3N)O[C@@H]2CO)[C@H](N)[C@@H](O)[C@@H]1O` [Paromomycin sulfate], the “percent growth inhibition of drug alone” value was 11.4 ± 2.6%.
In the case of `CO[C@H]1/C=C/O[C@@]2(C)Oc3c(C)c(O)c4c(O)c(c5c(nc6cc(C)ccn65)c4c3C2=O)NC(=O)/C(C)=C\C=C\[C@H](C)[C@H](O)[C@@H](C)[C@@H](O)[C@@H](C)[C@H](OC(C)=O)[C@@H]1C` [Rifaximin], the “percent growth inhibition of drug alone” value is reported as 1.28 ± 0.063%.
With `O=c1[nH]c(=O)n([C@H]2C[C@H](O)[C@@H](CO)O2)cc1F` [Floxuridine] the “percent growth inhibition of drug alone” value was 43.4 ± 0.88%.
With `CN[C@@H]1[C@@H](O[C@H]2O[C@H](CO)[C@@H](N)[C@H](O)[C@H]2O)OC2C[C@@H](N)[C@@H](O[C@H]3[C@H](O)[C@@H](O)[C@H](N)C[C@@H]3N)OC2[C@@H]1O` (stereo partly drawn) [Apramycin] the “percent growth inhibition of drug alone” value was 4.78 ± 15%.
For `O=C1OCCN1/N=C/c1ccc([N+](=O)[O-])o1` [Furazolidone], the “percent growth inhibition of drug alone” value was 17.5 ± 3%.
With `OCCOCCN1CCN(C2=Nc3ccccc3Sc3ccccc32)CC1` [Quetiapine hemifumarate] the “percent growth inhibition of drug alone” value was -15.6 ± 19%.
In the case of `O=C(O)c1cn(-c2ccc(F)cc2)c2cc(N3CCNCC3)c(F)cc2c1=O` [Sarafloxacin], the “percent growth inhibition of drug alone” value is reported as 19.6 ± 1.8%.
With `CN(C)c1ccc(O)c2c1C[C@H]1C[C@H]3[C@H](N(C)C)C(O)=C(C(N)=O)C(=O)[C@@]3(O)C(O)=C1C2=O` [Minocycline hydrochloride] the “percent growth inhibition of drug alone” value was 3.05 ± 3.2%.

Same assay, conditions: antibiotic (0.125x MIC): none (0.1% DMSO); 20 µM
`CC[C@H]1OC(=O)[C@H](C)[C@@H](O[C@H]2C[C@@](C)(OC)[C@@H](O)[C@H](C)O2)[C@H](C)[C@@H](O[C@@H]2O[C@H](C)C[C@H](N(C)C)[C@H]2O)[C@](C)(O)C[C@@H](C)CN(C)[C@H](C)[C@@H](O)[C@]1(C)O` [Azithromycin] was tested, and the “percent growth inhibition of drug alone” value was 74.4 ± 19%.
With `CC(=O)OC[C@H]1O[C@@H]([S-])[C@H](OC(C)=O)[C@@H](OC(C)=O)[C@@H]1OC(C)=O.CCP(CC)CC.[Au+]` [Auranofin] the “percent growth inhibition of drug alone” value was 22.6 ± 13%.
In the case of `CO[C@H]1/C=C/O[C@@]2(C)Oc3c(C)c(O)c4c(O)c(c(/C=N/N5CCN(C6CCCC6)CC5)c(O)c4c3C2=O)NC(=O)/C(C)=C\C=C\[C@H](C)[C@H](O)[C@@H](C)[C@@H](O)[C@@H](C)[C@H](OC(C)=O)[C@@H]1C` [Rifapentine], the “percent growth inhibition of drug alone” value is reported as 11.1 ± 17%.
In the case of `NC[C@@H]1O[C@H](O[C@H]2[C@@H](O)[C@H](O[C@@H]3[C@@H](O)[C@H](N)C[C@H](N)[C@H]3O[C@H]3O[C@H](CO)[C@@H](O)[C@H](O)[C@H]3N)O[C@@H]2CO)[C@H](N)[C@@H](O)[C@@H]1O` [Paromomycin sulfate], the “percent growth inhibition of drug alone” value is reported as 43.7 ± 12%.
`CO[C@H]1/C=C/O[C@@]2(C)Oc3c(C)c(O)c4c(O)c(c5c(nc6cc(C)ccn65)c4c3C2=O)NC(=O)/C(C)=C\C=C\[C@H](C)[C@H](O)[C@@H](C)[C@@H](O)[C@@H](C)[C@H](OC(C)=O)[C@@H]1C` [Rifaximin] was tested, and the “percent growth inhibition of drug alone” value was 17.5 ± 13%.
In the case of `O=c1[nH]c(=O)n([C@H]2C[C@H](O)[C@@H](CO)O2)cc1F` [Floxuridine], the “percent growth inhibition of drug alone” value is reported as 99.63 ± 0.17%.
For `CN[C@@H]1[C@@H](O[C@H]2O[C@H](CO)[C@@H](N)[C@H](O)[C@H]2O)OC2C[C@@H](N)[C@@H](O[C@H]3[C@H](O)[C@@H](O)[C@H](N)C[C@@H]3N)OC2[C@@H]1O` (stereo partly drawn) [Apramycin], the “percent growth inhibition of drug alone” value was 88 ± 17%.
`O=C1OCCN1/N=C/c1ccc([N+](=O)[O-])o1` [Furazolidone] was tested, and the “percent growth inhibition of drug alone” value was 49.8 ± 1.5%.
For `OCCOCCN1CCN(C2=Nc3ccccc3Sc3ccccc32)CC1` [Quetiapine hemifumarate], the “percent growth inhibition of drug alone” value was -5.29 ± 6.1%.
With `O=C(O)c1cn(-c2ccc(F)cc2)c2cc(N3CCNCC3)c(F)cc2c1=O` [Sarafloxacin] the “percent growth inhibition of drug alone” value was 98.4 ± 1.6%.
For `CN(C)c1ccc(O)c2c1C[C@H]1C[C@H]3[C@H](N(C)C)C(O)=C(C(N)=O)C(=O)[C@@]3(O)C(O)=C1C2=O` [Minocycline hydrochloride], the “percent growth inhibition of drug alone” value was 6.86 ± 3.9%.

— the supplement of paper PMC6658780
